The panel holds about 83,000 compounds, 20% with a hit somewhere; the sample as a whole holds those more often.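 Percent growth is the endpoint: 0 to 100 indicates growth inhibition (40 means 60% inhibition), 0 means no net growth, and negative values indicate cell death.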 A number with no mark means an inactive call. Calls of active or inactive are those of the source. How the source made its calls: active means growth percent below 10; inactive means the rest.
How the values were obtained:
Experiment in all cases: NCI-60 one-dose screen, 48 h (100 = growth as untreated, 0 = no growth, -100 = all killed)
Settings in all cases: 10 µM unless noted
[1] = test system: NCI-H226 lung
[2] = test system: NCI-H322M lung
[3] = test system: HOP-62 NSCLC
[4] = test system: NCI-H460 lung
[5] = test system: HOP-92 NSCLC
[6] = test system: NCI-H522 lung
[7] = test system: A549/ATCC NSCLC
[8] = test system: 786-0 renal
[9] = test system: COLO 205 colon
[10] = test system: DU-145 prostate
[11] = test system: K-562 leukemia
[12] = test system: MALME-3M melanoma
[13] = test system: MDA-MB-231 breast
[14] = test system: RXF 393 renal
[15] = test system: SF-268 CNS
[16] = test system: SF-295 CNS
[17] = test system: SF-539 CNS
[18] = test system: UACC-257 melanoma
[19] = test system: M14 melanoma
[20] = test system: NCI-H23 lung

| Compound | growth [1] | growth [2] | growth [3] | growth [4] | growth [5] | growth [6] | growth [7] | growth [8] | growth [9] | growth [10] | growth [11] | growth [12] | growth [13] | growth [14] | growth [15] | growth [16] | growth [17] | growth [18] | growth [19] | growth [20] |
| --- | --- | --- | --- | --- | --- | --- | --- | --- | --- | --- | --- | --- | --- | --- | --- | --- | --- | --- | --- | --- |
| COC(=O)/C=C/c1cccc2c1C(=O)NC(C)(c1cc3cc4ccccc4cc3oc1=O)N2 (stereo not drawn) | 30.5% | 68% | 33.7% | 23.1% | 47.1% | 52.9% | 26.9% | 83.9% | 53% | 46.1% | 46.7% | 19.6% | 28.5% | -0.792% (active) | 42.8% | 75.3% | 44.7% | 77.8% | 55.9% | – |
| COC(=O)/C=C/c1cccc2c1C(=O)NC(C)(c1cc3ccccc3oc1=O)N2 (stereo not drawn) | 63.1% | 93.7% | 72.4% | 44.5% | 50.7% | 62% | 67.9% | 58.9% | 63.1% | 62.7% | 56.6% | 58.7% | 76.3% | 58.9% | 82.3% | 84.9% | 73.2% | 77.7% | 41.7% | – |
| CCOC(=O)C1=C(N)N(c2ccccc2)C2=C(C(=O)CC(C)(C)C2)C1c1ccc(N2CCOCC2)cc1 (stereo not drawn) | 89.8% | 99.1% | 102% | 106% | 87.7% | 89.4% | 103% | 87.7% | 108% | 111% | 96.9% | 112% | 104% | 91.2% | 97.4% | 98.9% | 93% | 109% | 101% | – |
| O=c1c2ccccc2nc(-c2ccccc2)n1/N=C/c1ccc2ccccc2c1 | 53.3% | – | 55.7% | 8.58% (active) | – | 63.1% | 41.8% | 53% | 58.2% | 55.8% | 26.7% | 59% | – | 81.2% | 49.9% | 46.8% | 27.2% | 49.3% | 57.2% | 68.2% |
| CCOC(=O)C1=C(N)N(c2ccccc2)C2=C(C(=O)CC(C)(C)C2)C1c1ccccc1Cl (stereo not drawn) | 76.3% | 82.2% | 94.1% | 60.2% | 68.9% | 57.5% | 75.6% | 79.4% | 65.3% | 88.2% | 41.5% | 89.3% | 84.8% | 78.2% | 80% | 75% | 100% | 72.5% | – | – |
| Cn1cc(-c2cc(N)n3nc(-c4cn(C)c5ccccc45)cc3n2)c2cc(Cl)ccc21 | 21.5% | -1.12% (active) | -52.1% (active) | -50.2% (active) | -58.2% (active) | -62.7% (active) | 2.54% (active) | -86% (active) | -80.1% (active) | 22% | 1.57% (active) | -77% (active) | -45.4% (active) | -73.7% (active) | -46.4% (active) | -53.8% (active) | -69.3% (active) | -59.9% (active) | – | – |
| COc1ccc(NC(=O)[C@@H](N)Cc2ccccc2)cc1C(=O)Nc1cccc(C2CC(=O)c3c(cc(OC)c(OC)c3OC)O2)c1 (stereo partly drawn) | 69.8% | 79.3% | 86.8% | 54.7% | 44.4% | 39.6% | 68.9% | 72.2% | 78.4% | 58.1% | 17.5% | 66% | 63% | 73.7% | 60.5% | 127% | 82.4% | 95.5% | 65% | – |
| COc1cc2oc(-c3cccc(NC(=O)[C@H](CC(N)=O)NC(=O)OC(C)(C)C)c3)cc(=O)c2c(OC)c1OC | 92.7% | 101% | 104% | 89.1% | 74.9% | 73.7% | 95% | 88.2% | 109% | 97.1% | 77.1% | 107% | 97.7% | 69.4% | 90.2% | 103% | 78% | 112% | 115% | – |
| O=C(c1ccccc1)c1ccc2nc(-c3cccc(Cl)c3)[nH]c2c1 | 105% | 105% | 107% | 111% | 111% | 101% | 104% | 100% | 116% | 115% | 98.1% | 111% | 102% | 115% | 106% | 116% | 94.9% | 100% | 108% | – |
| CC(=O)c1c(N)c(C#N)cn1-c1ccc(Cl)cc1Cl | 80.6% | 101% | 94.6% | 111% | 98.6% | 82.3% | 95.8% | 99.2% | 105% | 113% | 95.1% | 107% | 99.7% | 104% | 107% | 116% | 99.9% | 106% | 98.9% | – |
| CCOC(=O)/C=C/c1cccc2c1C(=O)NC(C)(c1cc3cc(Br)ccc3oc1=O)N2 (stereo not drawn) | 43.3% | 88% | 65.6% | 46.1% | 40.2% | 29.1% | 40.1% | 59.4% | 46.5% | 49.6% | 24.1% | 71% | 56% | 35.6% | 49.8% | 36.7% | 73.9% | 64.6% | 42.4% | – |
| COc1ccc(Cc2nn(CC(=O)N/N=C/c3ccc(F)cc3)c(=O)c3c(C)noc23)cc1 | 27.4% | 37.1% | -53.1% (active) | 13.3% | -20.5% (active) | 64.5% | 14% | -20.9% (active) | 59.3% | 40% | 70.1% | -0.917% (active) | 31.3% | -26% (active) | 46.7% | -19.3% (active) | 57.1% | 54.3% | 50.8% | – |
| COc1ccc2oc(=O)c(C3(C)NC(=O)c4c(/C=C/C(=O)OC(C)(C)C)cccc4N3)cc2c1 (stereo not drawn) | 44.7% | 66.9% | 61% | 47.2% | – | 27.8% | 27.3% | 66.7% | 44.9% | 69.5% | 25.5% | 40.5% | 49.1% | 40.3% | 58.1% | 39.3% | 67.6% | 32.6% | 48.7% | – |
| CCOC(=O)C(N=Nc1ccc(S(=O)(=O)N=C(N)N)cc1)C(C)=O (stereo not drawn) | 95.1% | 107% | 119% | 109% | 99.9% | 95.2% | 107% | 96.7% | 106% | 111% | 94.1% | 129% | 107% | 105% | 101% | 125% | 104% | 126% | 124% | – |
| C#CCOc1ccc(/C=N/Nc2nc(-c3ccc(F)cc3)cs2)cc1OC | 54.1% | 83.1% | 86.9% | 77.4% | – | 46.9% | 72.9% | 84.4% | 68.9% | 89% | 25% | 86.3% | 73.5% | 24% | 84.8% | 79.2% | 70.6% | 63.7% | 61.3% | – |
| Cn1cc(-c2nc(N)nnc2-c2c[nH]c3ccc(F)cc23)c2cc(Br)cnc21 | 1.02% (active) | 34.8% | 20.1% | 0.596% (active) | -6.31% (active) | -52.3% (active) | 11.1% | 5.54% (active) | -82.9% (active) | 10.1% | 5.23% (active) | 21.6% | 5.57% (active) | -4.53% (active) | 4.51% (active) | 9.21% (active) | -11.5% (active) | 29.8% | -9.79% (active) | – |
